MEKK2 mut-MEK5: signal of MEK5 binding to mutant human MEKK2 PB1 domain | bead flow cytometry, Alexa488-MEK5 binding to MEKK2 mutant | percent response, % at 10 µM | 0.35% of 290,000 active | AID 1530; in the data active = percent response above about 24%, passing the limit was not always enough
MEKK3 PB1 HTS: modulators (inhibitors or enhancers) of MEK5 binding to human MEKK3 PB1 domain; binding response (% of control), % at 10 µM; 1.4% of 290,000 active; AID 1529; bead-based flow cytometry, Alexa488-MEK5 binding to MEKK3; actives lie on both sides; 0 = blocked by unlabeled MEK5, 100 = vehicle;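 active = binding response more than 3 SD above or below the average of its plate-row segment, actives on both sides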;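 also: Alexa488 bead fluorescence after subtracting the streptavidin-only scavenger bead signal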
SUMO Mot1 rescue: inhibitors of SUMOylation pathway: yeast Mot1-301 growth rescue; S. cerevisiae Mot1-301 growth rescue, ATP luminescence, 38.5C; percent above DMSO median, 100 means doubled; growth rescue, % at 18.8 µM; 1% of 320,000 active;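 active = every valid replicate shows activation above 250% relative to neutral control wells; inactive = the rest, any valid replicate at or below 250%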;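 also: OY570 slx delta 5 strain wells were the positive control but not used for scaling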
CHT PAM: allosterically activates the human high affinity choline transporter; 0.49% of 310,000 active; Q9GZV3; CHT-expressing cells, membrane potential dye, choline EC20; stronger effect = higher value; LV-AA mutant CHT in HEK293 cells; B-score at 10 µM;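 active = initial fluorescence not abnormally high and integrated response B-score, plate-corrected, over 3 SD above library mean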
Target sequence (Q9GZV3 whole entry, looked up): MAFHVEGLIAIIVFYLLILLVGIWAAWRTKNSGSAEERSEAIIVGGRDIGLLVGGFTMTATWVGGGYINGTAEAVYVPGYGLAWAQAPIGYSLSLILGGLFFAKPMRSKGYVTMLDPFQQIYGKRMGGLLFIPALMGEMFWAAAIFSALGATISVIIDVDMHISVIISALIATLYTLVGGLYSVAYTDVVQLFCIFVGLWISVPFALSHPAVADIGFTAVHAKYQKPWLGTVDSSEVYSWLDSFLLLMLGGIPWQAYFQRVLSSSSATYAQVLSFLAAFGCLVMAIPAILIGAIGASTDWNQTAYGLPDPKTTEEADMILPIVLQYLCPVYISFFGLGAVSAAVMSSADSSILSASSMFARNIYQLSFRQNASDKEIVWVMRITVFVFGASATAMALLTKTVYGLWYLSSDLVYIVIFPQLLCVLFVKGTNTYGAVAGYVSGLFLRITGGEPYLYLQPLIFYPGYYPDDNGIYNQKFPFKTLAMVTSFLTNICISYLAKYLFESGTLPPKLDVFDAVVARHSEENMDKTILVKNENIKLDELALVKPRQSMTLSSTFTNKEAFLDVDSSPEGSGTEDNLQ
MEKK2 WT-MEK5: raises or lowers MEK5 binding to wildtype human MEKK2 PB1 domain; Q9Y2U5; bead flow cytometry, Alexa488-MEK5 binding to MEKK2 WT; actives lie on both sides; binding response (% of control), % at 10 µM; 1.1% of 290,000 active; in the data active = binding response below about 67% or above about 130%
CHT inh: human CHT choline transport inhibition. CHT-expressing cells, membrane potential dye, choline response; stronger effect = lower value. Q9GZV3. 0.86% of 310,000 active. B-score at 10 µM;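 active = B-score over 3 SD under the library average, and starting fluorescence ratio not unusually high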;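 also: choline stimulus applied at its EC90 after an EC20 pre-addition; B-score computed on integrated fluorescence ratio after choline addition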
* marks the source's active call; other numbers are inactive results; i = inactive; . = no result shown; + = active, no number; ! = not confirmed by another sample; [ ] = another dose, or the depositor's remark. Shown are actives, neighbours in structure and some others; about 4.1% of the full set was active somewhere.

SMILES | MEKK2 mut-MEK5 | MEKK3 PB1 HTS | SUMO Mot1 rescue | CHT PAM | MEKK2 WT-MEK5 | CHT inh
COc1ccc([C@H]2CC(=O)C=C(c3ccc(Oc4ccccc4)cc3)C2)cc1OC | . | . | 1 | . | . | .
CC(CCC(C)C(C)(C)C)[C@@H]1CC[C@H]2C3C[C@H](OS(O)(=S)=S)[C@H]4C[C@H](OS(O)(=S)=S)[C@@H](OS(O)(=S)=S)C[C@]4(C)[C@H]3CC[C@]12C (some centres undefined) (tested in a mixture with another compound) | . | . | + | . | . | .
COc1cc(S(=O)(=O)n2nc(C)cc2C)ccc1Cl | 5 | 104 | 6 | i | 105 | i
C(=N\NC1=Nc2cccc3cccc1c23)/c1cccnc1 | 9 | 96 | -8 | i | 11* | i
O=C(N/C(=C\c1ccccc1)C(=O)N1CCOCC1)c1ccccc1Cl | 8 | 103 | 262 | i | 106 | i
CCC(=O)OC1(C)C(=O)C2=COC(c3ccc(OC)cc3)=CC2=C(Br)C1=O (centres undefined) | -2 | 93 | 379 | i | 99 | i
CCC1CCCCN1CCCNC(=O)C1CCCN(c2ncnc3c2nc2n3CCCCC2)C1 (centres undefined) | 3 | 96 | 1 | i | 99 | i
Oc1c(/C=C/C=C/C=Nc2ccccc2)sc(=S)n1Cc1ccccc1 | 0 | 21*[inhibitor] | 28 | i | . | i
COc1ccc(NC(=O)C2CC(=O)N=C(N)S2)cc1 (centres undefined) | 2 | 98 | 10 | i | -11* | i
COc1cc(/C=N/NS(=O)(=O)c2ccc(C)cc2)ccc1OCc1cccc(C(=O)O)c1 | -1 | 102 | 733* | i | 96 | i
O=C(COC(=O)CSCC(=O)N1CCCCC1)Nc1ccc(Cl)cc1 | -3 | 96 | 338* | i | 93 | i
COC(=O)CCC(=O)OC1(C)C(=O)C2=CN(CC3CC3)C(c3ccc(OC)cc3)=CC2=C(Br)C1=O (centres undefined) | -8 | 93 | 0 | i | -10* | i
Cc1cc(C)n(-c2cc(-c3ccccc3)nc(C)n2)n1 | -5 | 99 | 336* | i | 98 | i
C=C(Cl)COc1cc(C)cc2oc(=O)cc(CC)c12 | -1 | 94 | 329* | i | 97 | i
Cc1ccc(C(=O)CSc2cc(C)nc(SCC(=O)c3ccccc3)n2)cc1 | 4 | 106 | -2 | i | 100 | i
CC1CCCN(S(=O)(=O)c2ccc3c(c2)n(C)c(=O)c(=O)n3C)C1 (centres undefined) | -17 | 56 | 7 | i | 59 | i
Cc1ccc(C)c(NC(=O)c2ccccc2O)c1 | -2 | 100 | 70 | i | 100 | i
Cc1cccc(/C=C2/Sc3ccc(C(=O)NCCCN4CCOCC4)cc3NC2=O)c1 | 25* | 107 | -10 | i | 149* | i
CC1CN(Cc2cc(=O)n3ccsc3n2)CC(C)O1 (centres undefined) | 3 | 108 | 278* | i | 112 | i
COc1ccc(CCC(=O)N2CCc3ccccc32)cc1 | 3 | 106 | -4 | i | 106 | i
CC(C)(O)c1cn(-c2nonc2N)nn1 | -8 | 94 | 5 | i | 94 | i
C#CCOCCOCCOCCNc1nc(N2CCN(C(=O)C([C@@H](C)CC)n3cc(C(N)CO)nn3)CC2)nc(N2CCN(C(=O)[C@H](CCC(=O)O)n3cc(C(N)Cc4ccc(O)cc4)nn3)CC2)n1 (some centres undefined) | 3 | 82 | . | . | 88 | .
O=C1NC(=O)C(c2ccccc2)(c2ccccc2)N1 | -2 | 105 | 332*! | i | 102 | i
CCc1nc2ccccc2n1Cc1ccc(OC)c(OC)c1 | -38 | 99 | 4 | i | 77 | i
O=C(c1cc(=O)[nH]c2ccccc12)N1CCN(c2cccc(C(F)(F)F)c2)CC1 | 2 | 102 | 0 | i | 101 | i

High-throughput results deposited in PubChem by several laboratories.
